Source: PubChem BioAssay (Tox21)
Records with an inconclusive call do not appear. The source made the active and inactive calls. Unless noted, calls come from the whole dose curve; as a rule, active = well fitted curve in the direction sought with a large enough effect in the repeat runs; inconclusive = weak or mixed curves; inactive = no such curve, though single readings can be large; an effect the other way counts as inactive or inconclusive.

Legend:
[1] = qHTS assay to identify small molecule antagonists of the estrogen receptor alpha (ER-alpha) signaling pathway using the BG1 cell line in the presence of 0.1 nM 17-beta-estradiol - cell viability counter screen (AID 1259241); note: nearly all actives have a fitted effect of over 40% in size
Outline: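 Cytotoxicity counter-screen: live-cell protease activity measured by fluorescence (30 min reagent step) in the same wells. Cells were VM7Luc4E2 with endogenous ER-alpha and ERE-driven luciferase, treated 22 hr at 37C alongside 0.1 nM 17beta-estradiol final.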

[2] = qHTS assay to identify small molecule antagonists of the androgen receptor (AR) signaling pathway using the MDA cell line in the presence of 0.5 nM R1881 - cell viability counter screen (AID 1259242); note: nearly all actives have a fitted effect of over 45% in size
Outline: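 Viability of MDA-kb2 cells was multiplexed with the luciferase AR readout; after 16 hr with compounds and R1881 at 0.5 nM final, CellTiter-Fluor fluorescence was recorded.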

[3] = biological target: Estrogen receptor (Homo sapiens) (UniProt P03372); assay: qHTS assay to identify small molecule antagonists of the estrogen receptor alpha (ER-alpha) signaling pathway using the BG1 cell line in the presence of 0.1 nM 17-beta-estradiol (AID 1259244); note: nearly all actives have a fitted effect of over 50% in size
Sequence of Estrogen receptor (Homo sapiens) (P03372 whole entry, looked up): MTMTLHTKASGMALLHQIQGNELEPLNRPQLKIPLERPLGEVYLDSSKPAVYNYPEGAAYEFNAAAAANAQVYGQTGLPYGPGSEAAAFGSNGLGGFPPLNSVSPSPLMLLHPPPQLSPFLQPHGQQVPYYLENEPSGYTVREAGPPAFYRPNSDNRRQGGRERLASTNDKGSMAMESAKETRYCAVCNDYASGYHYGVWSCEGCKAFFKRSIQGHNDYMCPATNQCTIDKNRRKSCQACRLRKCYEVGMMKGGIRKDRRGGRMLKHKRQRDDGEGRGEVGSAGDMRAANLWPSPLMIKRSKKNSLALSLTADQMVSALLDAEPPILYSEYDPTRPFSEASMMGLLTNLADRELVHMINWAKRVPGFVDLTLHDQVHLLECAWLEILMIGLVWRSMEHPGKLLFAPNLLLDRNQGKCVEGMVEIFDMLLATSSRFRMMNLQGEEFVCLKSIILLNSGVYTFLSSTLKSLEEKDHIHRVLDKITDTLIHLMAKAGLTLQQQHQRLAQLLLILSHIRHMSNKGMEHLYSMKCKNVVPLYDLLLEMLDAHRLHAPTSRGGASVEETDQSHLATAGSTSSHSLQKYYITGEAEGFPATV
Outline: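 Estradiol at 0.1 nM (final) stimulates the endogenous ER-alpha of VM7Luc4E2 cells carrying an ERE-driven luciferase; compounds are co-incubated 22 h at 37C and luciferase output quantified by luminescence.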

[4] = qHTS assay to identify small molecule HDAC inhibitors (AID 1259364);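 note: wild-type HCT-116 cells with endogenous class I/II HDAC activity; top concentration of the series differs between compounds; nearly all actives have a fitted effect of over 45% in size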
Outline: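 Read-out: luminescence of HDAC-Glo I/II reagent, 30 min RT, reflecting class I/II deacetylase activity in whole HCT-116 cells pre-exposed 2 h to DMSO-dissolved compounds.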

[5] = qHTS assay to identify small molecule HDAC inhibitors - cell viability counter screen (AID 1259365); note: series mostly up to about 92 µM; nearly all actives have a fitted effect of over 50% in size
Outline: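 CellTiter-Glo luminescence (30 min, room temperature) reported viability after a 2 h compound exposure at 37 C. Cells: wild-type HCT-116, 1,500 per well, seeded the night before.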

[6] = qHTS assay to identify small molecule agonists of the sonic hedgehog signaling (Shh) pathway (AID 1259368; calls by dose curve;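 note: NIH/3T3-derived 3T3Gli1-Luc cells carrying a stable Gli1-driven firefly luciferase reporter; series mostly up to about 92 µM; nearly all actives have a fitted effect of over 15% in size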)
Outline: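 A Gli1 transcriptional response element controlled firefly luciferase in 3T3Gli1-Luc cells. Compounds and a positive control were added 4 hr after plating, and cells were incubated a further 24 hr at 37 C before luminescence detection.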

[7] = qHTS assay to identify small molecule agonists of the sonic hedgehog signaling (Shh) pathway - cell viability counter screen (AID 1259366); note: nearly all actives have a fitted effect of over 50% in size
Outline: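 Cytotoxicity counter screen: CellTiter-Fluor reagent added after 23 h compound exposure, then 1 h at 37C and fluorescence read. Cells were 3T3 Gli1-Luc, seeded 2,000 per well and dosed 4 h post-plating.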

[8] = qHTS assay to identify small molecule antagonists of the sonic hedgehog signaling (Shh) pathway - cell viability counter screen (AID 1259367); note: nearly all actives have a fitted effect of over 55% in size
Outline: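 NIH/3T3-derived Gli1-Luc reporter cells, 2,000/well, plated 4 hr before compound addition, then stimulated with conditioned medium for 24 hr at 37C. Viability measured in the same wells by CellTiter-Fluor fluorescence, reagent added at 23 hr for 1 hr.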

Measured: Potency

COc1cc(CC(C)N)c(OC)cc1Br (stereo not given)
inactive: [1] | [2] | [3] | [4] | [5] | [6]

Cc1ncc(C[n+]2csc(CCO)c2C)c(N)n1
inactive: [1] | [2] | [4] | [5] | [7] | [8] | [6]

CC(C)[C@@H](C(=O)O[C@@H](C#N)c1cccc(Oc2ccccc2)c1)c1ccc(Cl)cc1
inactive: [1] | [2] | [4] | [5] | [7] | [8]

Clc1ccc(Cl)c(Cl)c1
inactive: [1] | [2] | [4] | [7] | [8] | [6]
